The text below walks through data of PubChem BioAssay (EPA / NIEHS).

For test [1], the target named is human Retinoid X Receptor beta (RXRb), RXRB (gene 6257) (UniProt P28702). Nature of the test: ATG_RXRb_TRANS: Attagene TRANS-FACTORIAL HepG2 Assay for human Retinoid X Receptor beta (RXRb) (AID 2283013). The method in brief:
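Chimeric receptor-Gal4 activity was assessed in transiently transfected human HepG2 cells after 24 h exposure. Transcripts from GAL4-UAS reporters were quantified by fluorescent RT-PCR and capillary electrophoresis, with DMSO as negative control and baseline.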

For test [2], the target named is human Vitamin D Receptor (VDR), VDR (gene 7421) (UniProt P11473). Nature of the test: ATG_VDR_TRANS: Attagene TRANS-FACTORIAL HepG2 Assay for human Vitamin D Receptor (VDR) (AID 2283022). Summed up: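 Steps: transfect HepG2 with GAL4-UAS-driven reporter constructs; dose compounds 24 h; isolate RNA, reverse-transcribe, PCR-amplify with 6-FAM-labelled primer extension and HpaI digestion; quantify fragments by capillary electrophoresis relative to DMSO.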

Test [3] concerns the target human Thyroid Receptor alpha (THRa1), THRA (gene 7067) (UniProt P10827). Nature of the test: ATG_THRa1_TRANS: Attagene TRANS-FACTORIAL HepG2 Assay for human Thyroid Receptor alpha (THRa1) (AID 2283014). Summed up: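 Reporter transcript induction, read by capillary electrophoresis of 6-FAM-labelled RT-PCR products, reflects activity of a transfected THRa1-Gal4 fusion in HepG2 liver cells. Cells were dosed for 24 h; activity was fitted in the positive direction against DMSO.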

Read-out in test [4]: Interleukin-1 alpha (IL1a), IL1A (gene 3552)
Briefly: BSK_BE3C_IL1a: BioMAP Diversity Plus: BE3C Assay for Interleukin-1 alpha (IL1a) Biomarker Activity (AID 2283016; active = hit-call score of the fitted dose curve at least 0.9, where 1 is the maximum; inactive = score below 0.9). The note with it: primary human bronchial epithelial cells; actives raise or lower the signal. The method in brief: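 Signal from IL-1a ELISA, taken 24 h after chemical dosing of human bronchial epithelial cells, is compared with DMSO as baseline using bidirectional curve fitting.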

Read-out in test [5]: Monocyte Chemoattractant Protein-1 (MCP1), CCL2 (gene 6347)
Briefly: BSK_3C_MCP1: BioMAP Diversity Plus: 3C Assay for Monocyte Chemoattractant Protein-1 (MCP1) Biomarker Activity (AID 2283017; active = hit-call score of the fitted dose curve at least 0.9, where 1 is the maximum; inactive = score below 0.9). Conditions: primary human endothelial cells (HUVEC); actives raise or lower the signal. Summed up:
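ELISA read-out of MCP-1 from human umbilical vein endothelial cell cultures harvested 24 h post-dosing. Gain or loss of signal was fitted relative to DMSO.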

Read-out in test [6]: Monocyte Chemoattractant Protein-1 (MCP1), CCL2 (gene 6347)
Briefly: BSK_4H_MCP1: BioMAP Diversity Plus: 4H Assay for Monocyte Chemoattractant Protein-1 (MCP1) Biomarker Activity (AID 2283018; active = hit-call score of the fitted dose curve at least 0.9, where 1 is the maximum; inactive = score below 0.9). The note with it: primary human endothelial cells (HUVEC); actives raise or lower the signal. Summed up:
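Endothelial cells from umbilical vein were treated with test chemical, then after 24 h MCP-1 levels were quantified by ELISA; endpoint values came from bidirectional fitting with DMSO as baseline of activity.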

Read-out in test [7]: Human Leukocyte Antigen - DR isotype (HLADR), HLA-DRA (gene 3122)
Nature of the test: BSK_3C_HLADR: BioMAP Diversity Plus: 3C Assay for Human Leukocyte Antigen - DR isotype (HLADR) Biomarker Activity (AID 2283019; active = hit-call score of the fitted dose curve at least 0.9, where 1 is the maximum; inactive = score below 0.9). The note with it: primary human endothelial cells (HUVEC); actives raise or lower the signal. The method in brief:
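ELISA readout of surface HLA-DR on human umbilical vein endothelium, taken 24 h after chemical treatment. Gain- and loss-of-signal were both fitted relative to DMSO.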

Read-out in test [8]: Interleukin-8 (IL8), CXCL8 (gene 3576)
Nature of the test: BSK_3C_IL8: BioMAP Diversity Plus: 3C Assay for Interleukin-8 (IL8) Biomarker Activity (AID 2283020; active = hit-call score of the fitted dose curve at least 0.9, where 1 is the maximum; inactive = score below 0.9). The note with it: primary human endothelial cells (HUVEC); actives raise or lower the signal. Summed up:
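Endothelial primary cells of human umbilical vein origin are dosed with chemical; after 24 h the IL-8 biomarker is measured by ELISA, and concentration–response is fitted in both directions versus DMSO.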

Read-out in test [9]: Monokine induced gamma interferon (MIG), CXCL9 (gene 4283)
Nature of the test: BSK_3C_MIG: BioMAP Diversity Plus: 3C Assay for Monokine induced gamma interferon (MIG) Biomarker Activity (AID 2283021; active = hit-call score of the fitted dose curve at least 0.9, where 1 is the maximum; inactive = score below 0.9). The note with it: primary human endothelial cells (HUVEC); actives raise or lower the signal. The method in brief: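 Endothelial primary cells (human umbilical vein) are dosed with test chemical in the 3C system. MIG levels are measured by ELISA at 24 h and fitted in both directions relative to DMSO.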

Test [10] can be described thus: BSK_3C_SRB: Viability Assessment in the BioMAP Diversity Plus: 3C Assay (AID 2283023; active = hit-call score of the fitted dose curve at least 0.9, where 1 is the maximum; inactive = score below 0.9;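 also: fitted both ways against DMSO so a hit may be signal rise or drop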). The note with it: primary human endothelial cells (HUVEC). The method in brief: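 Absorbance at 560 nm of sulforhodamine B-stained (0.1%) total protein served as a cytotoxicity readout in human umbilical vein endothelial cells, 24 h after chemical treatment. Signal was fitted bidirectionally relative to DMSO.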

Read-out in test [11]: Matrix Metallopeptidase 1 (MMP1), MMP1 (gene 4312)
Briefly: BSK_BE3C_MMP1: BioMAP Diversity Plus: BE3C Assay for Matrix Metallopeptidase 1 (MMP1) Biomarker Activity (AID 2283024; active = hit-call score of the fitted dose curve at least 0.9, where 1 is the maximum; inactive = score below 0.9). The note with it: primary human bronchial epithelial cells; actives raise or lower the signal. The method in brief:
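MMP1 signal, measured by ELISA after a 24 h chemical exposure of human primary bronchial epithelial cells, is analysed with bidirectional fitting using DMSO as negative control.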

The nature of test [12]: BSK_3C_Vis: BioMAP Diversity Plus: 3C Assay for Morphology Visualization (AID 2283025; active = hit-call score of the fitted dose curve at least 0.9, where 1 is the maximum; inactive = score below 0.9;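 also: fitted both ways so gain or loss versus DMSO counts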). Conditions: primary human endothelial cells (HUVEC). Summed up: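 Morphology read by light microscopy serves as a background control for the multiplexed 3C assay in human umbilical vein endothelial cells, taken 24 h after dosing, with DMSO as the negative control and bidirectional curve fitting.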

Test [13] can be described thus: BSK_4H_SRB: Viability Assessment in the BioMAP Diversity Plus: 4H Assay (AID 2283027; active = hit-call score of the fitted dose curve at least 0.9, where 1 is the maximum; inactive = score below 0.9;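 also: cells exposed to compound for 24 h before staining; curves fitted both ways versus DMSO so AC50 may be loss or gain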). The note with it: primary human endothelial cells (HUVEC). The method in brief: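 Cytotoxicity readout: sulforhodamine B (0.1%) staining of total protein after 10% TCA fixation, measured at 560 nm in human umbilical vein endothelium at 24 h. DMSO set the baseline; fitting was bidirectional.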

Read-out in test [14]: Thrombomodulin, THBD (gene 7056)
Briefly: BSK_3C_Thrombomodulin: BioMAP Diversity Plus: 3C Assay for Thrombomodulin Biomarker Activity (AID 2283029; active = hit-call score of the fitted dose curve at least 0.9, where 1 is the maximum; inactive = score below 0.9). The note with it: primary human endothelial cells (HUVEC); actives raise or lower the signal. The method in brief:
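Endothelial cells from umbilical vein are dosed with test chemical and incubated 24 h. Thrombomodulin is then quantified by ELISA, with DMSO serving as negative control and activity baseline.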

Read-out in test [15]: Urokinase-type plasminogen activator receptor (uPAR), PLAUR (gene 5329)
Nature of the test: BSK_4H_uPAR: BioMAP Diversity Plus: 4H Assay for Urokinase-type plasminogen activator receptor (uPAR) Biomarker Activity (AID 2283030; active = hit-call score of the fitted dose curve at least 0.9, where 1 is the maximum; inactive = score below 0.9). The note with it: primary human endothelial cells (HUVEC); actives raise or lower the signal. The method in brief:
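Cell-surface uPAR ELISA signal, measured 24 h after dosing human umbilical vein endothelial cells, was analyzed with bidirectional fitting relative to DMSO. Parallel SRB staining of total protein tracked overt cytotoxicity.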

Read-out in test [16]: Vascular endothelial growth factor receptor 2 (Homo sapiens) (UniProt P35968)
Nature of the test: BSK_4H_VEGFRII: BioMAP Diversity Plus: 4H Assay for Vascular endothelial growth factor receptor 2 (VEGFR2) Biomarker Activity (AID 2283031; active = hit-call score of the fitted dose curve at least 0.9, where 1 is the maximum; inactive = score below 0.9). The note with it: primary human endothelial cells (HUVEC); actives raise or lower the signal. Summed up: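 ELISA read-out of VEGFRII in primary human umbilical vein endothelium, taken 24 h after chemical treatment. Responses are expressed relative to DMSO, with bidirectional fitting.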

Read-out in test [17]: Human Leukocyte Antigen - DR isotype (HLADR), HLA-DRA (gene 3122)
Briefly: BSK_BE3C_HLADR: BioMAP Diversity Plus: BE3C Assay for Human Leukocyte Antigen - DR isotype (HLADR) Biomarker Activity (AID 2283032; active = hit-call score of the fitted dose curve at least 0.9, where 1 is the maximum; inactive = score below 0.9). The note with it: primary human bronchial epithelial cells; actives raise or lower the signal. The method in brief: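 Chemicals are dosed onto BE3C bronchial epithelial cultures of human origin and left 24 h. HLA-DR is then measured by ELISA, and the endpoint is fitted in both directions using DMSO as the activity baseline.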

Results filed as inconclusive are left out. Calls of active or inactive are those of the source. The calls were made as follows, unless noted: active = hit-call score of the fitted dose curve at least 0.9, where 1 is the maximum; inconclusive = response in the unintended direction; inactive = score below 0.9.

Sequence of human Vitamin D Receptor (VDR), VDR (gene 7421) (P11473 whole entry, looked up, the tested form may be a part): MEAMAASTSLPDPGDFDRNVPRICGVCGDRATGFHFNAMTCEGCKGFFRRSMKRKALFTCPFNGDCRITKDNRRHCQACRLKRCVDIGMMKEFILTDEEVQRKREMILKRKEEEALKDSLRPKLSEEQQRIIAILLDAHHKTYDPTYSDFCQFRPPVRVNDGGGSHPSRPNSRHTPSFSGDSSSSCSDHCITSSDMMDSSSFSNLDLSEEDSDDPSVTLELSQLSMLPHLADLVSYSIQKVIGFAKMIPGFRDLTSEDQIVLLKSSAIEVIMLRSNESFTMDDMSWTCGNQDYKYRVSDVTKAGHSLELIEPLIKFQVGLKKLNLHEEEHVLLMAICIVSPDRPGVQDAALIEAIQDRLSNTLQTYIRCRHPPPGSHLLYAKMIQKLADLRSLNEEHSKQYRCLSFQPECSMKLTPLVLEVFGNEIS
Sequence of human Retinoid X Receptor beta (RXRb), RXRB (gene 6257) (P28702 whole entry, looked up, the tested form may be a part): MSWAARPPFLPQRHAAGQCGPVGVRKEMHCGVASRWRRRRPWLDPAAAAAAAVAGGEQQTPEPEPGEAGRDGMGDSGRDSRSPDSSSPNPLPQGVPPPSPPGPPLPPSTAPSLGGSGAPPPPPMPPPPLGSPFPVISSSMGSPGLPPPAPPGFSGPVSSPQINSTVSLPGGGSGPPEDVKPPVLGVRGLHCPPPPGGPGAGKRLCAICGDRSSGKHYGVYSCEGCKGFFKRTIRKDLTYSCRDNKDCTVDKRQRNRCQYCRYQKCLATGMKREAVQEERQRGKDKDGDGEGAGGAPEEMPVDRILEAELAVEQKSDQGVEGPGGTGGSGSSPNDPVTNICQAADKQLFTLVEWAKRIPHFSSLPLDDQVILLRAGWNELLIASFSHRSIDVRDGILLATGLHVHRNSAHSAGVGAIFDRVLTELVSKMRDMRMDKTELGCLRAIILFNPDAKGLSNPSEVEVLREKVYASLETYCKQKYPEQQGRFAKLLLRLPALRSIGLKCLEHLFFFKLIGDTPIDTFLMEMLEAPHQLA
Sequence of human Thyroid Receptor alpha (THRa1), THRA (gene 7067) (P10827 whole entry, looked up, the tested form may be a part): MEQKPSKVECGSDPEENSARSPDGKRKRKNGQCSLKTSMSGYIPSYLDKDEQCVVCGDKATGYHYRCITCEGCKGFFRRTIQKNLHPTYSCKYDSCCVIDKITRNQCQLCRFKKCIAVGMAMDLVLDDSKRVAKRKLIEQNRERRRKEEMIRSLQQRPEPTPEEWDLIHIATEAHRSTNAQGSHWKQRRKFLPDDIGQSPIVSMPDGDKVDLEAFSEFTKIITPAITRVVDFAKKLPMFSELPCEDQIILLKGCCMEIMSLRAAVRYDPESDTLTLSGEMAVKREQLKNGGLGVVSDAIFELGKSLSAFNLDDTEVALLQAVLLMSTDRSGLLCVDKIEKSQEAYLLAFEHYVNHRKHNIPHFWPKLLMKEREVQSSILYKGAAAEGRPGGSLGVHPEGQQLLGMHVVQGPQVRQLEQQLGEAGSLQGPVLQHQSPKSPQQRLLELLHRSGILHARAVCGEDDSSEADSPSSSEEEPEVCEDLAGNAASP

`CCCCCCCCCCCCCCCC[n+]1ccccc1`: the outcome in [1] was inactive. The AC50 in test [2] was 26800 nM (active).
On to `C(=CC=Nc1ccccc1)C=CNc1ccccc1`, for which the compound was classed as inactive in test [1] and in test [2].
Take `O=S(=O)(Oc1ccc(Cl)cc1Cl)c1ccccc1`: the result in [1], in [3] and in [2] was inactive.
`CCCCC/C=C\CCC=O`: the result in test [1] and in [2] was inactive.
On to `O=c1c2ccccc2nnn1CCl`, for which the outcome in test [1] and in test [2] was inactive.
As to `C=C(C)C(=O)OCCOc1ccccc1`, the call in [1] and in [2] was inactive.
On to `CC[C@H]1OC(=O)[C@H](C)[C@@H](O[C@H]2C[C@@](C)(OC)[C@@H](O)[C@H](C)O2)[C@H](C)[C@@H](O[C@@H]2O[C@H](C)C[C@H](N(C)C)[C@H]2O)[C@](C)(O)C[C@@H](C)C(=NOCOCCOC)[C@H](C)[C@@H](O)[C@]1(C)O`, for which the compound was classed as inactive in test [1] and in test [2].
`CCCCCCC1(C)CCC(=O)O1` (stereo unspecified): the compound was classed as inactive in [1] and in [2].
On to `CCN(CC#N)c1cccc(C)c1`, for which the call in test [1] and in [2] was inactive.
`FC(F)(F)C(=NOCC1OCCO1)c1ccc(Cl)cc1`: the AC50 in [1] is 20400 nM (active). The outcome in [2] was inactive.
As to `CCCOCCOCCOCCO`, the compound was classed as inactive in test [1] and in test [2].
For the compound `Cc1cc(C)c(C)cc1C`, the compound was called inactive in test [1] and in test [2].
Take `CNC(=S)N(C)C`: the compound was classed as inactive in test [1] and in test [2].
Take `CCC(C)(C)C1CCCCC1OC(C)=O` (stereo unspecified): the AC50 in test [1] was 74100 nM (active). The result in test [2] was inactive.
For `CC(=O)CC(N)=O`, the compound was classed as inactive in test [1] and in [2].
`FC(F)=C(F)OC(F)(F)C(F)(F)C(F)(F)F`: the result in test [1] and in [2] was inactive.
On to `CCC(=O)Oc1ccc(/C(CC)=C(\CC)c2ccc(OC(=O)CC)cc2)cc1`, for which the AC50 in [1] is 2920 nM (active). The call in test [2] was inactive.
For the compound `COCc1c(C(C)C)nc(C(C)C)c(/C=C/[C@@H](O)C[C@@H](O)CC(=O)O)c1-c1ccc(F)cc1`, the compound was classed as inactive in [1], in test [4], in [9], in test [2], in test [11] and in [14]. For the same compound, the result in test [16] and in [17] was inactive. For the same compound, the AC50 in test [5] is 4730 nM (active); in test [6] it was 7.77 nM (active); in test [7], 106 nM (active); in [8], 68.5 nM (active); in test [10] it was 43.4 nM (active); in [12], 9.41 nM (active). Further, the AC50 in test [13] was 19.2 nM (active); in test [15] it was 456 nM (active).
